# Results filed as inconclusive are left out. The source made the active and inactive calls. The call rests on the fitted dose curve; in most records, active means well fitted cell-killing curve with a large enough effect; inconclusive means small, poorly fitted or top-dose-only effect, or effect the other way; inactive means no such curve, though single readings can be large or run the other way.
# Test: Quantitative High-Throughput drug screen in 47 multiple myeloma cell lines against the NCATS MIPE library collection: JIM1_ECACC cell viability assay (AID 1918964)
# Details: JIM1 myeloma viability, CellTiter-Glo ATP luminescence, 48 h; series mostly up to 45.8 µM
# Summary of the method: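 Relative luminescence from CellTiter-Glo served as the viability signal, referenced to DMSO-treated (100%) and cell-free medium (0%) controls. Treatment lasted 48 hours at 37C with 500 cells per well.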
# Potency means the concentration at half of the fitted maximal effect.
row,SMILES,Potency
1,O=C(C=Cc1ccc(O)cc1)c1ccc(O)cc1O,4.69 µM (active)
2,CCc1cc(-c2n[nH]c(C)c2-c2ccc3c(c2)OCCO3)c(O)cc1O,5.9 µM (active)
3,CCCCCCCCCCCCCC(=O)N[C@H](CO)[C@H](O)c1ccc([N+](=O)[O-])cc1,14.8 µM (active)
4,Clc1ccc(COC(Cn2ccnc2)c2ccc(Cl)cc2Cl)c(Cl)c1 (centres undefined),26.4 µM (active)
5,CCOc1ccccc1N=Nc1c(C)[nH]n(-c2nc(-c3ccccc3)cs2)c1=O,1.66 µM (active)
6,CN(C(Cc1ccc(OS(=O)(=O)c2cccc3cnccc23)cc1)C(=O)N1CCN(c2ccccc2)CC1)S(=O)(=O)c1cccc2cnccc12 (centres undefined),1.87 µM (active)
7,COc1cc(Cl)cn2c(-c3cccc(NC4CNC4)n3)cnc12,4.18 µM (active)
8,CC(=O)OCC(=O)[C@@]1(O)CC[C@H]2[C@@H]3CCC4=CC(=O)C=C[C@]4(C)[C@@H]3[C@@H](O)C[C@@]21C,inactive
9,COc1cc2nc(-c3cc(F)ccc3O)nc(N[C@@H]3CNC[C@@H]3C(C)(C)O)c2cc1OC,1.87 µM (active)
10,Nc1ncnc2c1ncn2[C@@H]1O[C@H](CO)[C@@H](O)[C@@H]1O,7.43 µM (active)
11,C=C[C@@H]1CN2CCC1C[C@@H]2C(O)c1ccnc2ccc(OC)cc12 (some centres undefined),inactive
12,CO[C@H]1/C=C\O[C@@]2(C)Oc3c(C)c(O)c4c(O)c(c5c(nc6cc(C)ccn65)c4c3C2=O)NC(=O)C(C)=CC=C[C@H](C)[C@H](O)[C@@H](C)[C@@H](O)[C@@H](C)[C@H](OC(C)=O)[C@H]1C,18.7 µM (active)
13,O=S(=O)(NCCNCC=Cc1ccc(Br)cc1)c1cccc2cnccc12,4.18 µM (active)
14,C=CCc1cccc(C=NNC(=O)CN2CCN(Cc3ccccc3)CC2)c1O,5.26 µM (active)
15,CC(C)Oc1cc(Nc2nc(N[C@@H](C)c3ccc(F)cn3)ncc2Cl)[nH]n1,20.9 µM (active)
16,CN(C)c1nc(Cc2ccc(NC(=O)c3ccc(C(F)(F)F)cc3)cc2)nc(N(C)C)c1CC(=O)O,inactive
17,CCC(=O)OCC(=O)[C@@]1(OC(=O)CC)[C@@H](C)C[C@@H]2[C@H]3CCC4=CC(=O)C=C[C@]4(C)[C@@]3(F)[C@@H](O)C[C@@]21C,6.62 µM (active)
18,Cc1ccc2c(c1)c1c(n2CCc2ccc(C)nc2)CCN(C)C1,inactive
19,OC[C@H]1O[C@@H](O[C@H]2[C@@H](O)[C@@](O)(CO)O[C@@H]2CO)[C@H](O)[C@@H](O)[C@@H]1O,inactive
20,CC(=O)NCCC(=O)N[C@@H](CCC(N)=O)C(=O)N[C@@H](CO)C(=O)N[C@@H](CCC(N)=O)C(=O)N[C@@H](CCC(N)=O)C(=O)N[C@H](C(=O)N[C@@H](Cc1ccccc1)C(=O)N[C@]1(C)CCCCCCC=CCCC[C@@](C)(C(=O)N[C@@H](CCC(N)=O)C(=O)N[C@@H](CC(N)=O)C(N)=O)NC(=O)[C@H](CC(C)C)NC(=O)[C@H](CC(C)C)NC(=O)[C@@H](CCCNC(=N)N)NC(=O)[C@H](Cc2c[nH]c3ccccc23)NC(=O)[C@H](CC(C)C)NC(=O)[C@H](CC(N)=O)NC1=O)[C@H](C)O,7.43 µM (active)
21,O=C(c1ccc(C=Cc2n[nH]c3ccccc23)cc1)N1CCNCC1,3.72 µM (active)

# Test: Quantitative High-Throughput drug screen in 47 multiple myeloma cell lines against the NCATS MIPE library collection: INA6_PLB cell viability assay (AID 1918965; further: nearly all actives have a fitted effect of over 55% in size)
# Details: INA6 myeloma viability, CellTiter-Glo ATP luminescence, 48 h; series mostly up to 45.8 µM
# Summary of the method: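 Viability readout: CellTiter-Glo luminescence following 5 min room-temperature incubation with reagent. Prior exposure: 48 h, 37C, humidified 5% CO2, 500 cells per well.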
row,SMILES,Potency
1,O=C(C=Cc1ccc(O)cc1)c1ccc(O)cc1O,3.32 µM (active)
2,CCc1cc(-c2n[nH]c(C)c2-c2ccc3c(c2)OCCO3)c(O)cc1O,4.69 µM (active)
3,CCCCCCCCCCCCCC(=O)N[C@H](CO)[C@H](O)c1ccc([N+](=O)[O-])cc1,23.5 µM (active)
4,COc1ccc(CCN(C)CCCOc2ccc(S(=O)(=O)c3[nH]c4ccccc4c3C(C)C)cc2)cc1OC,16.6 µM (active)
5,Clc1ccc(COC(Cn2ccnc2)c2ccc(Cl)cc2Cl)c(Cl)c1 (centres undefined),20.9 µM (active)
6,CCOc1ccccc1N=Nc1c(C)[nH]n(-c2nc(-c3ccccc3)cs2)c1=O,inactive
7,CC1(C)[C@H]2CC[C@]3(C)[C@@H](C(=O)C=C4[C@@H]5C[C@@](C)(C(=O)O)CC[C@]5(C)CC[C@]43C)[C@@]2(C)CC[C@@H]1O,inactive
8,CN(C(Cc1ccc(OS(=O)(=O)c2cccc3cnccc23)cc1)C(=O)N1CCN(c2ccccc2)CC1)S(=O)(=O)c1cccc2cnccc12 (centres undefined),3.72 µM (active)
9,COc1cc(Cl)cn2c(-c3cccc(NC4CNC4)n3)cnc12,16.6 µM (active)
10,CC(=O)OCC(=O)[C@@]1(O)CC[C@H]2[C@@H]3CCC4=CC(=O)C=C[C@]4(C)[C@@H]3[C@@H](O)C[C@@]21C,7.43 µM (active)
11,COc1cc2nc(-c3cc(F)ccc3O)nc(N[C@@H]3CNC[C@@H]3C(C)(C)O)c2cc1OC,0.001 µM (active)
12,Cc1nn(Cc2ccccc2Cl)c(C)c1CN(C)CC(O)COc1ccc(Cl)cc1 (centres undefined),20.9 µM (active)
13,Nc1ncnc2c1ncn2[C@@H]1O[C@H](CO)[C@@H](O)[C@@H]1O,3.32 µM (active)
14,CN1CCC[C@H]1CCO[C@](C)(c1ccccc1)c1ccc(Cl)cc1,18.7 µM (active)
15,O=S(=O)(NCCNCC=Cc1ccc(Br)cc1)c1cccc2cnccc12,7.43 µM (active)
16,C=CC[N+]1([C@H]2C[C@H]3[C@@H]4CC[C@H]5C[C@H](O)[C@@H](N6CCOCC6)C[C@]5(C)[C@@H]4CC[C@]3(C)[C@H]2OC(C)=O)CCCC1,inactive
17,C=CCc1cccc(C=NNC(=O)CN2CCN(Cc3ccccc3)CC2)c1O,14.8 µM (active)
18,CC(C)Oc1cc(Nc2nc(N[C@@H](C)c3ccc(F)cn3)ncc2Cl)[nH]n1,7.43 µM (active)
19,CO[C@@H]1C(N(C)C(=O)c2ccccc2)C[C@H]2O[C@]1(C)n1c3ccccc3c3c4c(c5c6ccccc6n2c5c31)C(=O)NC4=O (some centres undefined),1.48 µM (active)
20,CN(C)c1nc(Cc2ccc(NC(=O)c3ccc(C(F)(F)F)cc3)cc2)nc(N(C)C)c1CC(=O)O,inactive
21,CN[C@@H]1CN(c2ccc3c(=O)c(C(=O)O)cn(-c4nccs4)c3n2)C[C@@H]1OC,1.44 µM (active)
22,COc1c(C)cnc(Cn2cnc3c(Cl)nc(N)nc32)c1C,0.148 µM (active)
23,C[C@H]1COC2=C1C(=O)C(=O)c1c2ccc2c1CCCC2(C)C,14.8 µM (active)
24,OC[C@H]1O[C@@H](O[C@H]2[C@@H](O)[C@@](O)(CO)O[C@@H]2CO)[C@H](O)[C@@H](O)[C@@H]1O,inactive
25,CC(=O)NCCC(=O)N[C@@H](CCC(N)=O)C(=O)N[C@@H](CO)C(=O)N[C@@H](CCC(N)=O)C(=O)N[C@@H](CCC(N)=O)C(=O)N[C@H](C(=O)N[C@@H](Cc1ccccc1)C(=O)N[C@]1(C)CCCCCCC=CCCC[C@@](C)(C(=O)N[C@@H](CCC(N)=O)C(=O)N[C@@H](CC(N)=O)C(N)=O)NC(=O)[C@H](CC(C)C)NC(=O)[C@H](CC(C)C)NC(=O)[C@@H](CCCNC(=N)N)NC(=O)[C@H](Cc2c[nH]c3ccccc23)NC(=O)[C@H](CC(C)C)NC(=O)[C@H](CC(N)=O)NC1=O)[C@H](C)O,20.9 µM (active)
26,COc1ccc2c(c1)c(C1=C(c3c[nH]c4ccccc34)C(=O)NC1=O)cn2CCCN(C)C,0.526 µM (active)
27,Cc1ccc(S(=O)(=O)OCC(=O)Nc2ccc(C(=O)O)c(O)c2)cc1,13.2 µM (active)
28,O=C(c1ccc(C=Cc2n[nH]c3ccccc23)cc1)N1CCNCC1,3.32 µM (active)

# Reference: PubChem BioAssay (NCATS)
